Source: PubChem (National Center for Advancing Translational Sciences (NCATS))
Nrf2 activator – qHTS of Nrf2 Activators. Potency, µM (highest dose often 46.1 µM), hits mostly activators. AID 624171, 2012. AREc32 ARE-luciferase reporter (MCF7-derived line), luminescence, 24 h. 0.31% of 410,000 active; also: nearly all actives have a fitted effect of over 65% in size
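Luciferase luminescence (Steady-Glo, 30 min at room temperature) served as the read-out of ARE activation in AREc32 cells treated with compounds for 24 hr at 37 deg C.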
IL2 activator – qHTS of IL-2 Activators; IL-2 activation reporter assay, cell-based qHTS; stimulated with anti-CD3/CD4/CD28 beads; in transgenic mouse T cells; activation, % (series mostly up to about 46 µM); 0.065% of 360,000 active; AID 652025, 2013; in the data active = activation above about 50%; inconclusive = mostly about 30% to 49%
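Quantitative HTS in unstimulated transgenic mouse T cells, with memory T cells as non-tolerant control and PMA/ionomycin as tolerance-bypass control. Compound pretreatment lasted 60 minutes before 18 h bead stimulation; EGFP/DsRed fluorescence read.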
12-LOX inh – Primary qHTS assay for inhibitors of human arachidonate 12S-lipoxygenase (ALOX12): Round 2 | Polyunsaturated fatty acid lipoxygenase ALOX12 (Homo sapiens), P18054 | purified 12hLO, xylenol orange hydroperoxide absorbance | 1.1% of 580,000 active | Potency, µM (highest dose often 108 µM), usual class: inhibitors
Target sequence (P18054 whole entry, looked up): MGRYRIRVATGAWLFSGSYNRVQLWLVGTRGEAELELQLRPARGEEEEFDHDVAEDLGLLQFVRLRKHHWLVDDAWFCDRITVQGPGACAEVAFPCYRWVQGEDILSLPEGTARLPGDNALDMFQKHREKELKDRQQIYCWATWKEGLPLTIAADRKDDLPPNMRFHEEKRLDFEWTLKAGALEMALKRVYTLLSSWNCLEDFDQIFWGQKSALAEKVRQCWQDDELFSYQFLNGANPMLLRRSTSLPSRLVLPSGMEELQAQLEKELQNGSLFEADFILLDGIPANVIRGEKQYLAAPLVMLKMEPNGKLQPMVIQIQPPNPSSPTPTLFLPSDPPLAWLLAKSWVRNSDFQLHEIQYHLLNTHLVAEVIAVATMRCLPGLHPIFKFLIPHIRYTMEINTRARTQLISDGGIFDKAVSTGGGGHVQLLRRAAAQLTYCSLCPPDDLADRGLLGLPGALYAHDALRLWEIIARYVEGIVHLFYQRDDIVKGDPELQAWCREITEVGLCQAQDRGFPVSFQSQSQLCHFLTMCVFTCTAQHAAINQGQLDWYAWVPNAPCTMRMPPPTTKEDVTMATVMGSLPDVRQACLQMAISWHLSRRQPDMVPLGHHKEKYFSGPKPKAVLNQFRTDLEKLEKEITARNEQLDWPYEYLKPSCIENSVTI
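Purified human 12hLO at 150 nM in 25 mM Hepes, 0.01% Triton X-100, pH 7.0, preincubated 15 min at room temperature with compound. Reaction started with 40 uM arachidonic acid, 30 min at room temperature. Hydroperoxide measured by Fe-xylenol orange, 573/405 nm absorbance ratio.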
uPA surface inh – qHTS for Inhibitors of Cell Surface uPA Generation | cell surface uPA generation assay, qHTS | Potency, µM (top dose mostly 38.3 µM), usual class: inhibitors | 0.31% of 330,000 active; active = well fitted inhibition curve with a large enough effect; inconclusive = small, poorly fitted or top-dose-only effect; inactive = no such curve, though single readings can be large or run the other way; tested in mouse RAW 264.7 cells; also: nearly all actives have a fitted effect of over 55% in size
Integrin act MD – qHTS for Activators of Integrin-Mediated Alleviation for Muscular Dystrophy | alpha7betagal myoblasts, beta-gal FDG fluorescence, 48 h | Potency, µM (top dose mostly 38.3 µM), usual class: activators | 0.064% of 350,000 active | AID 624291, 2012; also: nearly all actives have a fitted effect of over 60% in size
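Alpha7betagal+/- myoblasts (passage 13) were plated 16-24 hr, then exposed to compounds (1:260 dilution of DMSO stock) for 48 hours at 37C. After MPER lysis, β-galactosidase reporter activity was read as FDG fluorescence (ex 480/em 540) after 30 minutes.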
A number is an active result; . = inactive; ? = inconclusive; / = not tested or not shown; [ ] = another dose, or the depositor's remark. In the library only some 1.5% were active in any assay of this set; here they are far more common. Unless noted, calls follow the shape of the dose curve; as a rule, active = well fitted curve in the direction sought with a large enough effect; inconclusive = small, poorly fitted or top-dose-only effect, or another doubt; inactive = no such curve, though single readings can be large; an effect the other way counts as inactive or inconclusive.

SMILES	Nrf2 activator	IL2 activator	12-LOX inh	uPA surface inh	Integrin act MD
NCCCC[C@@H]1NC(=O)c2cc([N+](=O)[O-])cc(I)c2SC[C@@H](C(N)=O)NC(=O)[C@H](Cc2ccc(O)cc2)NC1=O	.	.	/	.	.
CCN1/C(=C/c2ccc3cc(C)ccc3[n+]2CC)Sc2ccccc21	.	90	45µM	?	.
CC(C)OC(=O)C(CC(=O)O)N1CCOCC1 (configuration not stated)	.	.	5.6µM	.	.
O=C(CSc1nnc(NC(=O)c2ccccc2F)s1)NCc1ccco1	?	.	.	7.9µM	.
CC(=O)c1c(N2CCN(c3cccc(Cl)c3)CC2)nc(=S)n(-c2ccccc2)c1C	.	.	35µM	.	.
Cc1ccc(C2C(C(=O)c3cccs3)=C(O)C(=O)N2c2nncs2)cc1 (configuration not stated)	/	/	2.2µM	/	/
CC(=O)Nc1ccc(-c2csc(NC(C)C)n2)c(F)c1	/	/	.	/	/
COC(=O)c1ccc2nc(-c3ccco3)c(Cc3cccc(Cl)c3)n2c1	5.6µM	.	16µM	/	/
Cc1cccc(C)c1NC(=O)C(Cl)=C(Cl)Cl	11.2µM	.	.	.	.
Cc1ccn(-c2cc(O)c(-n3ccc(C)n3)cc2O)n1	.	.	2.8µM	.	.
C[n+]1ccc(/C=C/c2c[nH]c3ccc(F)cc23)cc1	.	94.8	.	.	.
O=C(NCCC(c1ccccc1)c1ccccc1)NNc1ccccn1	/	/	22.4µM	/	/
COc1ccc(/C=N/NC(N)=S)cc1OC(=O)c1cccc2ccccc12	.	.	15.8µM	.	.
O=C(Nc1nc(-c2c[nH]c3ccccc23)cs1)C1CCC1	/	/	50µM	/	/
Cc1ccccc1NC(=O)COC(=O)/C=C/c1cccc2cccnc12	/	/	.	/	/
c1ccc(Nc2c(-c3ccco3)nc3ccccn23)cc1	.	.	.	.	.
COc1ccc(C2=Nn3c(nnc3-c3ccccc3OC)SC2)cc1OCC1CC1	.	.	35µM	?	/
CS(=O)(=O)N1CCCN(Cc2ccc(F)cc2F)CCNC(=O)CC1c1ccccc1 (configuration not stated)	/	/	.	/	/
COCCOCc1nc(C2CCCCN2C(=O)NCc2ccccc2)no1 (configuration not stated)	/	/	.	/	/
CSc1ccccc1NC(=O)c1ccccc1	.	.	.	.	.
COc1ccccc1CC(=O)N1CCCc2ncc(C(=O)Nc3ccccc3C)cc21	/	/	.	/	/
COc1cc(SC)ccc1C(=O)Nc1cccc(C)n1	.	.	.	.	.
CC(C)(C)c1ccc(/C=N/NC(=S)NCc2ccccc2)cc1	.	.	45µM	.	.
COc1cccc(NC(=O)C(C(C)C)n2c(=O)[nH]c3ccccc3c2=O)c1 (configuration not stated)	/	/	.	/	/
Cc1cc(C(=O)N2C[C@@H](Oc3cccnc3)C[C@H]2C(=O)N2CCCC2)n(C)n1	/	/	.	/	/
SMILES	Nrf2 activator	IL2 activator	12-LOX inh	uPA surface inh	Integrin act MD
Cc1cc2cc(CNC(=S)Nc3ccc(OC(F)F)cc3)ccc2n1C	.	.	35µM	.	.
Cc1ccc(Nc2ncncc2-c2nc(-c3ccccc3)no2)cc1F	/	/	.	/	/
CCOC(=O)Cn1cc(C#N)c2ccccc21	.	.	.	.	.
O=[N+]([O-])c1ccc(/C=N/N=C/c2ccc([N+](=O)[O-])o2)o1	4µM	.	.	/	.
COc1ccc(Cl)c2sc(N(CCN(C)C)C(=O)CCS(=O)(=O)c3ccc(C)cc3)nc12	.	.	16µM	.	.
CCSc1cc(C)nc2c(-c3ccccc3)cnn12	15.8µM	.	.	.	.
O=C(c1ccnnc1)N1CC(F)(F)C[C@H]1c1nc(-c2ccncc2)no1	/	/	.	/	/
O=C1NC(=Nc2ccccc2)S/C1=C\C=C\c1ccco1	7.1µM	.	50µM	.	.
CN(C)/C=C/C(=O)c1ccc(Br)cc1	.	.	7.9µM	.	?
OC1(c2csc(CN3CCc4ccccc4C3)n2)CCNCC1	/	/	.	/	/
COc1ccc([C@H]2CC(=O)C=C(c3cc(C=O)ccc3OC)C2)cc1OC	.	.	?	?	.
Cc1cc(C(=O)CCl)c(C)n1CCc1ccc(Cl)cc1	?	.	?	.	.
O=CNc1cc(-c2cccc(O)c2)cn2c(-c3ccc(F)cc3)cnc12	.	.	44.7µM	/	/
Cc1cccc(Cn2c(NCCCn3ccnc3)nc3c2c(=O)[nH]c(=O)n3C)c1	/	/	.	/	/
CCOC(=O)C1CCN(C(=O)c2cc3c(ccc4ccccc43)o2)CC1	.	.	.	.	.
Cc1noc(Cn2c(=O)c(C#N)cn(C3CC3)c2=O)n1	/	/	.	/	/
Cn1cccc1CN1CCC2(CC1)COc1ccccc1C(=O)N2	/	/	56µM	/	/
COc1ccc(-c2n[nH]c(=S)n2-c2cc(OC)ccc2OC)cc1	.	.	?	.	.
CC1CC(C)(C)N2C(=O)C3(Nc4ccccc4S3)c3cccc1c32 (configuration not stated)	.	.	/	.	.
CCn1c(SCC(=O)c2c[nH]c3ccccc23)nnc1-c1cccs1	11µM	.	.	.	.
CN1CC(=O)N(c2ccccc2F)Cc2c(NCc3ccccc3)ncnc21	/	/	.	/	/
O=C1CCN(S(=O)(=O)c2ccccc2)CCCN(Cc2cn[nH]c2-c2ccc(F)cc2)CCN1	/	/	.	/	/
CCCCCCSC1=C(C#N)C(=O)NC2(CCCCC2)S1	.	.	44.7µM	.	.
COc1ccc2oc(-c3ccccc3)cc(=O)c2c1	/	/	.	/	/
Cn1c(N)c(C(C[N+](=O)[O-])c2c(F)cccc2Cl)c(=O)n(C)c1=O (configuration not stated)	16µM	.	.	.	.
SMILES	Nrf2 activator	IL2 activator	12-LOX inh	uPA surface inh	Integrin act MD
CCOc1ccc(/C(O)=C2/C(=O)C(=O)N(c3ncccn3)C2c2ccc(Cl)cc2)cc1 (configuration not stated)	.	.	.	.	.
CCCCS(=O)(=O)CCSCCS(=O)(=O)CCCC	/	/	.	/	/
Cc1ccc(NC(=S)/N=C(\N)Nc2nc(C)c3cc(C)ccc3n2)c(C)c1	.	.	?	.	.
O=C1NCCCCCCN(C(=O)C2CC=CC2)[C@H]2C[C@H](c3nc(Cc4ccccc4)no3)C[C@@H]12	/	/	.	/	/
COc1cccc(C=NNc2ccc([N+](=O)[O-])cn2)c1OC	.	.	.	.	.
COc1cc(OC)c2c(-c3ccccc3)cc(=O)oc2c1C(CCN1CCOCC1)c1ccc(N(C)C)cc1 (configuration not stated)	.	.	.	?	.
Cc1ccc(C(=O)/C=C/c2cc(Br)c(O)c(Br)c2)cc1	/	/	28µM	/	/
O=C(Nc1cccc(F)c1)c1cc(-c2ccc[nH]2)n[nH]1	/	/	20µM	/	/
CC(C)c1ccc(-c2cc(=O)c3cc(NC(=O)C(C)(C)C)ccc3o2)cc1	/	/	.	/	/
